PubChem BioAssay (NCATS)
Where “and” joins values, the source holds several entries; their conditions need not be identical. Equal values may be shown once. Records with an inconclusive call do not appear. Calls of active or inactive are those of the source. Unless noted, calls follow the shape of the dose curve; as a rule, active = well fitted curve in the direction sought with a large enough effect in the repeat runs; inconclusive = weak or mixed curves; inactive = no such curve, though single readings can be large; an effect the other way counts as inactive or inconclusive.

How the values were obtained:
[1] = target: Cytochrome P450 2D6 (Homo sapiens) (UniProt P10635); assay: Cytochrome P450 family 2 subfamily D member 6 (CYP2D6) small molecule antagonists: luciferase biochemical (cell-free) qHTS assay (AID 1645840); also: nearly all actives have a fitted effect of over 55% in size
Method in brief: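 P450-Glo CYP2D6 system: proluciferin substrate converted by enzyme to luciferin, read by luminescence proportional to activity. Enzyme-substrate mix with compound 10 min at room temperature, then NADPH regeneration 1 h before detection reagent.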

[2] = target: Cytochrome P450 2C9 (Homo sapiens) (UniProt P11712); assay: Cytochrome P450 family 2 subfamily C member 9 (CYP2C9) small molecule antagonists: luciferase biochemical (cell-free) qHTS assay (AID 1645842); also: nearly all actives have a fitted effect of over 55% in size
Method in brief: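 P450-Glo CYP2C9 system: proluciferin substrate with enzyme in mix containing 0.4% BSA, 10 min at room temperature, then NADPH regeneration solution added and incubated 1 h at 37C. Detection reagent stopped reaction; luminescence read after 20 min as RLU.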

[3] = Primary qHTS for inhibitors of nuclear receptor binding SET domain protein 2 (NSD2) in an isogenic RCH-ACV NSD2 p.E1099K mutant (9B) (AID 1645876; active = well fitted curve in the direction sought with a large enough effect; an effect the other way counts as inactive or inconclusive; also: nearly all actives have a fitted effect of over 70% in size)
[4] = Primary qHTS for inhibitors of nuclear receptor binding SET domain protein 2 (NSD2) in an RCH-ACV wild type WT cells (2C) (AID 1645877; active = well fitted curve in the direction sought with a large enough effect; an effect the other way counts as inactive or inconclusive; also: nearly all actives have a fitted effect of over 70% in size)
[5] = target: N-terminal Xaa-Pro-Lys N-methyltransferase 1 (Homo sapiens) (UniProt Q9BV86); assay: Confirmatory qHTS for Inhibitors of N-terminal methyltransferase 1 (NTMT1): MTaseGlo Assay (AID 1645874; active = well fitted curve in the direction sought with a large enough effect; an effect the other way counts as inactive or inconclusive; also: nearly all actives have a fitted effect of over 65% in size)
Method in brief: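 SPKRIA peptide at 1 uM was methylated by 125 nM NTMT1 using 100 uM SAM over 30 min at room temperature, following a 15 min compound preincubation. Product SAH was detected luminescently.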
Potency is read from the fitted curve at half-maximal effect.

Cytochrome P450 2D6 (Homo sapiens), sequence (P10635 whole entry, looked up): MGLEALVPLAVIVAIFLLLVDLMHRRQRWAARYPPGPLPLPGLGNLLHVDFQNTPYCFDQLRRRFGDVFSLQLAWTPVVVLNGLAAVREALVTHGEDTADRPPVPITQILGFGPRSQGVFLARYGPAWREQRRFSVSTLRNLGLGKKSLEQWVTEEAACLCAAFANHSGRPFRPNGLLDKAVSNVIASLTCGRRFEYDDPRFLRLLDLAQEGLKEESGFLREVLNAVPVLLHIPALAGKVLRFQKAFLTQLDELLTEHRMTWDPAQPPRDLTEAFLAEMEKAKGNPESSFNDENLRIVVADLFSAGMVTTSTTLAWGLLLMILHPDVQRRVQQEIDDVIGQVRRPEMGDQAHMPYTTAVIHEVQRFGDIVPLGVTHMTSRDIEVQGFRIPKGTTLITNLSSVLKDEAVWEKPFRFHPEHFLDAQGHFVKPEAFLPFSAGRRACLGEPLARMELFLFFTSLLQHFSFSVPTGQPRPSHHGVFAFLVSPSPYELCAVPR
Cytochrome P450 2C9 (Homo sapiens), sequence (P11712 whole entry, looked up): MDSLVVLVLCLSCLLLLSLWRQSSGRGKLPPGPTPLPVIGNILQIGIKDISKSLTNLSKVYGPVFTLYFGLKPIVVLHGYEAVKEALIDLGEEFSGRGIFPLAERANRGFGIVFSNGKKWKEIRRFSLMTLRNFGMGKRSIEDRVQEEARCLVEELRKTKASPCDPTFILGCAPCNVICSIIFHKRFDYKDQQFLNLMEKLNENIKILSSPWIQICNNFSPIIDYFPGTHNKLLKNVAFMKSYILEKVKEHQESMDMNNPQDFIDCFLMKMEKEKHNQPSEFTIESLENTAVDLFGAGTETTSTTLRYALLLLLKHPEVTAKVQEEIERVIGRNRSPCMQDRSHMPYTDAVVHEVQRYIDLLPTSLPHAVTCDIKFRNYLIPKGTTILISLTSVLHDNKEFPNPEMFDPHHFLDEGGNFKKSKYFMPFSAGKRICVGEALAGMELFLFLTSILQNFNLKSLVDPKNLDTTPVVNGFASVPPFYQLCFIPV
N-terminal Xaa-Pro-Lys N-methyltransferase 1 (Homo sapiens), sequence (Q9BV86 whole entry, looked up): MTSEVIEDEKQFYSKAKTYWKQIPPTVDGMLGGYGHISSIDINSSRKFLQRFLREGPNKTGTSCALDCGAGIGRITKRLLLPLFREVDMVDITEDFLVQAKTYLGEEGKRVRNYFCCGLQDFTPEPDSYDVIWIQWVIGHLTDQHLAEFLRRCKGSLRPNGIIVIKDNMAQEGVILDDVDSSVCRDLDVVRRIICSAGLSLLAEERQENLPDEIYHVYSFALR

Compound: O=C(COc1cccc2c(=O)[nH]ccc12)c1ccccc1
- Potency [1]: inactive
- Potency [2]: 8.49 µM (active)
- Potency [3]: inactive

Compound: COc1cc(N)c(Cl)cc1C(=O)NC[C@@H]1CCN2CCC[C@@H]12
- Potency [1]: 10.7 µM (active)
- Potency [2]: 9.52 µM (active)
- Potency [3]: inactive

Compound: Cc1ccc(-c2c(C(=O)CF)n(CCCO)c3ncnc(N)c23)cc1
- Potency [1]: inactive
- Potency [2]: 21.3 µM (active)

Compound: COc1ncc(Nc2ncc([C@H](C)N3CCN(S(C)(=O)=O)CC3)cc2-c2nc(C)nc(N)n2)cc1F
- Potency [1]: inactive
- Potency [2]: 12 µM (active)
- Potency [3]: 5.8 nM (active) and 5.9 nM (active)
- Potency [4]: 57.8 nM (active) and 8.3 nM (active)

Compound: CN(C)C/C=C/C(=O)Nc1cc2c(Nc3ccc(F)c(Cl)c3)ncnc2cc1OC1CCOC1 (centres undefined)
- Potency [1]: inactive
- Potency [2]: 15.1 µM (active)
- Potency [5]: 20 µM (active)
- Potency [3]: 2.3 µM (active)
- Potency [4]: 2300 nM (active)

Compound: Cc1[nH]c2ccccc2c1C1=C(NCCc2ccc(F)cc2)C(=O)N(C)C1=O
- Potency [1]: 4.25 µM (active)
- Potency [2]: 0.379 µM (active)
- Potency [3]: 6.49 µM (active)
- Potency [4]: 8170 nM (active)

Compound: NC1CCC(Nc2cc(-c3cccc(NCc4cccc(F)c4)n3)c(Cl)cn2)CC1 (centres undefined)
- Potency [1]: 15.1 µM (active)
- Potency [2]: 2.13 µM (active)
- Potency [3]: 0.0817 µM (active)
- Potency [4]: 72.8 nM (active)

Compound: CCCCc1ccc(C(=O)Nc2cc(-c3ccc(Cl)cc3)nn2-c2ccc(Cl)cc2)cc1
- Potency [1]: inactive
- Potency [2]: inactive
- Potency [3]: inactive
- Potency [4]: inactive

Compound: Oc1ccc2nc(CN3CCC(Cc4ccccc4F)CC3)[nH]c2c1
- Potency [1]: 0.0379 µM (active)
- Potency [2]: 10.7 µM (active)

Compound: CON(C)C(=O)[C@H](O)[C@H](Cc1ccccc1)NC(=O)c1cc2cc(Cl)ccc2[nH]1
- Potency [1]: 21.3 µM (active)
- Potency [2]: 10.7 µM (active)

Compound: Cc1ccc(N)cc1O
- Potency [1]: 2.45 µM (active)
- Potency [2]: 20 µM (active)

Compound: Cc1ccccc1-n1c([C@H](C)Nc2nc(N)nc3nc[nH]c23)nc2cccc(C)c2c1=O
- Potency [1]: 16.9 µM (active)
- Potency [2]: 1.34 µM (active)
- Potency [3]: 0.0649 µM (active)
- Potency [4]: 411 nM (active)

Compound: CC1(c2nc3c(C(N)=O)cccc3[nH]2)CCCN1 (centres undefined)
- Potency [1]: inactive
- Potency [2]: inactive
- Potency [3]: inactive

Compound: C[C@H]1Oc2cc(cnc2N)-c2c(nn(C)c2C#N)CN(C)C(=O)c2ccc(F)cc21
- Potency [1]: inactive
- Potency [2]: 6.01 µM (active)

Compound: CC(C)(C)Nc1nc2cc(Cl)c(Cl)cc2nc1S(C)(=O)=O
- Potency [1]: 6.01 µM (active)
- Potency [2]: 5.35 µM (active)
- Potency [3]: 1.29 µM (active)
- Potency [4]: 409 nM (active)

Compound: CC(C)(C)NCCCNC(=O)c1cccc(Br)c1
- Potency [1]: 0.849 µM (active)
- Potency [2]: inactive
- Potency [3]: inactive
- Potency [4]: inactive

Compound: CC(C)(C)c1ccc(S(=O)(=O)NCc2ccc(C(=O)Nc3cccnc3)cc2)cc1
- Potency [1]: 6.74 µM (active)
- Potency [2]: 12 µM (active)
- Potency [3]: 0.258 µM (active)
- Potency [4]: 163 nM (active)

Compound: O=C(Nc1ccc(S(=O)(=O)Nc2nccs2)cc1)C(c1ccccc1)c1ccccc1
- Potency [1]: 19 µM (active)
- Potency [2]: 0.674 µM (active)
- Potency [3]: inactive
- Potency [4]: inactive

Compound: COC(=O)N1CCC(n2ncc3c(N4CCOCC4)nc(-c4ccc(NC(=O)Nc5ccc(CO)cc5)cc4)nc32)CC1
- Potency [1]: 8.49 µM (active)
- Potency [2]: 6.74 µM (active)
- Potency [3]: 0.0163 µM (active)
- Potency [4]: 18.3 nM (active)

Compound: COc1ccc(-c2ccc(-c3cn(C(=O)N4CCCCC4c4ccccc4)nn3)cc2)cc1 (centres undefined)
- Potency [1]: inactive
- Potency [2]: 2.13 µM (active)
- Potency [3]: inactive
- Potency [4]: inactive

Compound: Cc1cccc(Oc2cnc(=O)[nH]c2)c1
- Potency [1]: inactive
- Potency [2]: inactive
- Potency [3]: inactive
- Potency [4]: inactive

Compound: CN1CCN(Cc2ccc(-c3cnc4[nH]cc(-c5ccc6[nH]ccc6c5)c4c3)cc2)CC1
- Potency [1]: 2.13 µM (active)
- Potency [2]: 12 µM (active)
- Potency [3]: 1.45 µM (active)
- Potency [4]: 1450 nM (active)

Compound: CCCn1c(=O)c2[nH]c(-c3ccc(OCC(=O)O)cc3)nc2n(CCC)c1=O
- Potency [1]: inactive
- Potency [2]: inactive
- Potency [3]: inactive
- Potency [4]: inactive

Compound: CC(C)S(=O)(=O)N[C@H]1CCOC[C@@H]1c1ccc(-c2ccc(C#N)s2)cc1
- Potency [1]: 10.7 µM (active)
- Potency [2]: 0.213 µM (active)
- Potency [3]: inactive
- Potency [4]: inactive

Compound: Cn1c2ccc(F)cc2c2c(C(=O)N3CCCC3)cn(-c3ccccc3)c(=O)c21
- Potency [1]: inactive
- Potency [2]: 1.51 µM (active)
- Potency [3]: inactive
- Potency [4]: inactive

Compound: O=C(c1cccc(Cl)c1F)N1CCN(Cc2cccc(Nc3nccs3)n2)CC1
- Potency [1]: 1.69 µM (active)
- Potency [2]: 3.38 µM (active)
- Potency [3]: 0.817 µM (active)
- Potency [4]: 728 nM (active)

Compound: COc1cc(Br)c(S(=O)(=O)Nc2ccc(C(F)(F)F)c(O[C@@H]3CCN(C)C3)c2)cc1OC
- Potency [1]: 23.9 µM (active)
- Potency [2]: 23.9 µM (active)
- Potency [3]: inactive
- Potency [4]: inactive

Compound: COc1ccc(C(=O)Nc2ncc(-c3ccc(C(=O)O)cc3)s2)cc1
- Potency [1]: inactive
- Potency [2]: 10.7 µM (active)
- Potency [3]: 1.63 µM (active)
- Potency [4]: 1840 nM (active)

Compound: Cc1nc(C)c(-c2ccc(C3CCC(CC(=O)O)CC3)cc2)nc1C(N)=O (centres undefined)
- Potency [1]: inactive
- Potency [2]: inactive
- Potency [3]: inactive
- Potency [4]: inactive
